# Assay results reported in PubChem BioAssay AID1850 (Southern Research Specialized Biocontainment Screening …, 2009).
# In all, about 310,000 compounds went through this assay and about 1,000 (0.32%) were called active. How the calls were made is not given here. Not all results are given here. Entries with a potency or affinity are not part of this list.
# Assay: PhoP regulon inhibitors, Salmonella typhi PhoP promoter GFP reporter, confirmatory (AID 1850);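 further: 0% = induced wells with vehicle and 100% = uninduced wells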
# Conditions: fluorescence, 4 h, at 50 µM, hits give high values
row,SMILES,inhibition
1,CC1CCN(C(=O)Cn2cnc3c(cnn3C(C)(C)C)c2=O)CC1,-6.14% (inactive)
2,Cc1nc(SCC(=O)c2ccccc2)[nH]c(=O)c1Oc1ccc(Cl)cc1,-6% (inactive)
3,COc1ccc(C2CC(=O)c3c(ccc4ccccc34)N2)cc1OC (stereo not drawn),2.44% (inactive)
4,Cc1ncc(/C=C2\C(=O)Nc3ccccc32)[nH]1,-10.1% (inactive)
5,Cc1cccc(NC(=O)CSc2nc(=O)n3ccccc3n2)c1C,4.11% (inactive)
6,FC(F)(F)c1nnc(Nc2ccc(Cl)cc2)s1,13.5% (inactive)
7,Fc1ccc(Nc2nnc(C(F)(F)F)s2)cc1,-1.74% (inactive)
8,Cc1ccc(C(=O)N/C(N)=N/c2nc3ccccc3o2)cc1,-27.8% (inactive)
9,O=C(COC(=O)c1ccco1)NC(c1ccccc1)c1ccccc1,-14.2% (inactive)
10,CN(CC(=O)O)S(=O)(=O)c1ccc2c(c1)NC(=O)CC(=O)N2,12.4% (inactive)
11,COc1ccccc1CN1C[C@@H]2C[C@@H](c3ccccc3C)N3CCC[C@@]23C1=O,-4.27% (inactive)
12,COCCNc1nc(-c2cc(-c3ccccc3)on2)cc(C(C)C)n1,-5.87% (inactive)
13,Cc1c(C(=O)Nc2c(N)nc(SCC(=O)NCC3CCCO3)[nH]c2=O)cccc1[N+](=O)[O-] (stereo not drawn),-5.44% (inactive)
14,CCOC(=O)C1CCN(C(=S)NC2CC3C=CC2C3)CC1 (stereo not drawn),6.08% (inactive)
15,COc1ccc(-n2nc(C)cc2N)cc1,4.84% (inactive)
16,Cc1cccc(C(=O)NC(=S)NNC(=O)c2cccs2)c1,-3.39% (inactive)
17,COc1ccc(C(=O)NC(=S)NNC(=O)c2ccc(C)cc2)cc1,18.1% (inactive)
18,O=C(NNC(=S)NC(=O)c1cccs1)c1ccc(O)cc1,-3.75% (inactive)
19,COc1ccc(C(=O)NNC(=S)NC(=O)c2ccc(OC)cc2)cc1,5.93% (inactive)
20,COc1ccc(C(=O)NNC(=S)NC(=O)c2ccc(Cl)cc2)cc1,4.94% (inactive)
21,Cc1cccc(C(=O)NNC(=S)NC(=O)c2ccccc2)c1,18.6% (inactive)
22,Cc1ccc(CSc2nnc(-c3cccc(S(=O)(=O)N4CCOCC4)c3)n2CC(C)C)cc1,10.2% (inactive)
23,CCOC(=O)[C@@H]1CCNC[C@@H]1c1ccccc1,-2.58% (inactive)
24,CCC(C)Sc1nnc(NC(=O)c2ccco2)s1 (stereo not drawn),-2.84% (inactive)
25,CC(C)(C)c1ccccc1N=Cc1ccc2ccccc2n1,-21.3% (inactive)

row,SMILES,inhibition
1,Cc1onc(-c2ccc(Cl)cc2)c1-c1ccnn1S(=O)(=O)c1cccc(C(F)(F)F)c1,-8.24% (inactive)
2,Cc1ccccc1NC(=S)N(Cc1cccnc1)Cc1ccccc1Cl,-8.27% (inactive)
3,CCOC(=O)C1CCN(Cc2c(F)cccc2Cl)CC1,-1.3% (inactive)
4,COc1ccc(C(=O)C2CCCN(C(=O)c3ccc(F)cc3)C2)cc1OC (stereo not drawn),-6.1% (inactive)
5,O=C(Nc1ccc(F)cc1)c1cccnc1,-6.59% (inactive)
6,Cc1ccc(C2N=C(N)Nc3nc4ccccc4n32)cc1 (stereo not drawn),-13.9% (inactive)
7,CCOC(=O)C1=C(C)Nc2nc3ccccc3n2C1c1ccccc1 (stereo not drawn),-6.62% (inactive)
8,NC1=NC(c2ccc(Cl)cc2)n2c(nc3ccccc32)N1 (stereo not drawn),-5.56% (inactive)
9,Cc1cccc(C2N=C(N)Nc3nc4ccccc4n32)c1 (stereo not drawn),1.47% (inactive)
10,NC1=NC(c2ccccc2Cl)n2c(nc3ccccc32)N1 (stereo not drawn),4.77% (inactive)
11,CCn1c2ccccc2c2cc(C3N=C(N)Nc4nc5ccccc5n43)ccc21 (stereo not drawn),6.06% (inactive)
12,CCCCCOc1ccc(CSCCNC(=S)Nc2ccccc2)cc1,-18.1% (inactive)
13,CC(C)CN(C(=O)COC(=O)CSc1ccccc1F)c1c(N)n(Cc2ccccc2)c(=O)[nH]c1=O,4.09% (inactive)
14,COc1cc(C2/C(=C(\O)c3ccc4c(c3)CC(C)O4)C(=O)C(=O)N2CCN2CCOCC2)cc(OC)c1OC (stereo not drawn),-7.62% (inactive)
15,CC(C)(C)NC(=O)/C(=C/c1ccccc1F)NC(=O)c1ccc([N+](=O)[O-])cc1,7.24% (inactive)
16,CC(C)NC(=O)NC(=O)CN1C(=O)NC2(CCc3ccccc3C2)C1=O (stereo not drawn),-20.4% (inactive)
17,C/C=C/C(=O)Nc1nnc(C2CCCCC2)s1,-12.4% (inactive)
18,COC(=O)C1CCCCN1C(=O)c1ccc2oc(Cc3ccccc3)nc2c1 (stereo not drawn),-3.48% (inactive)
19,COc1ccccc1CC(=O)NNS(=O)(=O)c1cccc([N+](=O)[O-])c1,-15.1% (inactive)
20,c1ccc(C[C@H]2CNCCN2CCC23CC4CC(CC(C4)C2)C3)cc1,15.7% (inactive)
21,Oc1ccc(C[C@H]2CNCCN2CCC23CC4CC(CC(C4)C2)C3)cc1,-7.57% (inactive)
22,CCCCN1CCNC[C@H]1Cc1ccc(O)cc1,0.57% (inactive)
23,c1ccc(C[C@H]2CNCCN2CCCCC2CCCCC2)cc1,1.44% (inactive)
24,Oc1ccc(C[C@H]2CNCCN2CC2CCCCC2)cc1,-0.4% (inactive)
25,Oc1ccc(C[C@@H]2CNCCN2CC2CCCCC2)cc1,-6.54% (inactive)

row,SMILES,inhibition
1,Nc1ccccc1SCC(O)Cn1ccc2ccccc21 (stereo not drawn),0.67% (inactive)
2,CN1CCN(CCC(=O)Nc2cccc(F)c2)CC1,-7.12% (inactive)
3,CCOc1ccc(N(CC(=O)N2CCN(Cc3ccccc3)CC2)S(C)(=O)=O)cc1,1.84% (inactive)
4,COc1ccc(N2CCN(C(=O)c3ccc(CSc4ccccc4)cc3)CC2)cc1,3.8% (inactive)
5,CCC(=O)N1CCc2cc(S(=O)(=O)NCCC(=O)NCc3ccc(F)cc3)ccc21,5.61% (inactive)
6,CN(C(=O)Cc1c(C(=O)O)n(C)c2ccccc12)c1ccc(Cl)cc1,-0.76% (inactive)
7,CCOC(=O)C1CN(S(=O)(=O)c2ccccc2)C1,-1.91% (inactive)
8,CC(C)CC(NS(=O)(=O)c1cccc(C(=O)O)c1)C(=O)O (stereo not drawn),-4.1% (inactive)
9,CSc1cccc(NC(=O)c2ccccc2N(C)S(C)(=O)=O)c1,3.99% (inactive)
10,CCc1nnc(NC(=O)[C@@H](NC(=O)c2ccc(C(C)(C)C)cc2)C(C)C)s1,-2.72% (inactive)
11,COc1ccc(C(=O)NC(=S)NNC(=O)c2cnccn2)cc1OC,31.3% (inactive)
12,O=C(NC(=S)NNC(=O)c1cnccn1)c1ccc(Cl)cc1,10.3% (inactive)
13,COc1cc(OC)cc(C(=O)NC(=S)NNC(=O)c2cnccn2)c1,-6.65% (inactive)
14,O=C(NNC(=S)NC(=O)c1cccnc1)c1ccc(F)cc1,15.9% (inactive)
15,COc1cc2oc(=O)cc(C)c2c(OC)c1OC,-3.26% (inactive)
16,Cc1ccc(NC(=O)C2CCCN(S(=O)(=O)c3cccs3)C2)cc1 (stereo not drawn),3.27% (inactive)
17,COc1ccc(N2C(N)=NC(N)=NC2(C)C)cc1,2.39% (inactive)
18,CCOc1ccc(N2C(N)=NC(N)=NC2(C)C)cc1,-0.23% (inactive)
19,COC(=O)c1ccc(CNC(=O)COC(=O)Cc2ccsc2)cc1,8.65% (inactive)
20,O=C(Nc1ccc(F)cc1)c1sc(Cl)nc1-c1ccccc1,-0.89% (inactive)
21,O=C(/C=C/c1ccc(Br)cc1)c1ccco1,2.45% (inactive)
22,O=C(/C=C/c1ccccc1O)c1ccco1,8.77% (inactive)
23,Cc1ccc(-c2cc(-c3ccc(C)cc3)[n+](C)o2)cc1,-2.37% (inactive)
24,COc1ccc(/C=C/C(=O)Oc2ccc(C)cc2)cc1,-5.85% (inactive)
25,CCOc1cccc(CN(C)CC2CCCN(CCc3ccc(Cl)cc3)C2)c1O (stereo not drawn),-8.67% (inactive)

row,SMILES,inhibition
1,CN(Cc1ccccc1OCCO)CC1CCCN(CCc2ccc(Cl)cc2)C1 (stereo not drawn),0.25% (inactive)
2,O=C(Nc1c(C(=O)N2CCOCC2)cnn1-c1ccccc1)c1cccc(F)c1,-2.99% (inactive)
3,Cc1ccc2nc(N(CCN3CCOCC3)C(=O)CCS(=O)(=O)c3ccccc3)sc2c1,0.17% (inactive)
4,COc1cnc(-c2ccccn2)[nH]c1=O,-0.99% (inactive)
5,O=c1[nH]c(-c2ccccn2)nc2ccccc12,-0.6% (inactive)
6,O=C(NC1CCCC1)C(c1ccccn1)N(C(=O)c1csnn1)c1ccccc1Br (stereo not drawn),5.15% (inactive)
7,CCN(CC)CCNC(=O)CNC(=O)c1nn(-c2ccc(OC)c(OC)c2)c(=O)c2ccccc12,-2.16% (inactive)
8,CC(=O)c1cc(C)ccc1OC(=O)c1ccncc1,-3.27% (inactive)
9,CN1CCC2(CC1)N=C(c1ccc(F)cc1)C(=S)N2C(=O)c1ccccc1,-2.67% (inactive)
10,CN1CCC2(CC1)N=C(c1ccc(F)cc1)C(=S)N2C(=O)c1ccc(C(C)(C)C)cc1,17.9% (inactive)
11,O=C(O)c1ccc(S(=O)(=O)Nc2ccc3c(c2)OCCO3)cc1,-5.88% (inactive)
12,CCCC(=O)Nc1ccc(C(=O)NNC(=O)COc2ccc(Br)c(C)c2)cc1,-2.62% (inactive)
13,O=c1[nH]cc(-c2ccccc2)c(=O)[nH]1,2.03% (inactive)
14,O=c1[nH]cc(O)c(=O)[nH]1,6.55% (inactive)
15,COC(=O)CN1C2=NCCCN2c2ccccc21,6.91% (inactive)
16,Cc1sc2cc3c(c(C(=O)c4ccccc4)[n+]2c1C)-c1cccc2cccc-3c12,-9.84% (inactive)
17,Cc1sc2ccccc2[n+]1CC(=O)c1ccccc1,-4.52% (inactive)
18,O=C(OCc1ccc(COC(=O)c2cccnc2Cl)cc1)c1cccnc1Cl,-8.94% (inactive)
19,CCOc1ccc(OCC(=O)N2CCOCC2)cc1,-0.13% (inactive)
20,CCn1ccc(=O)c2cc3c(cc21)OCO3,-2.2% (inactive)
21,CCOC(=O)c1cn(CC)c2cc3c(cc2c1=O)OCO3,2.61% (inactive)
22,CCn1nc(C(=O)N2CCN(Cc3ccc4c(c3)OCO4)CC2)c2ccccc2c1=O,-11.3% (inactive)
23,CCn1cc(C(=O)NCCC(=O)OC)c(=O)c2cc3c(cc21)OCO3,2.1% (inactive)
